Rows were chosen to be rich in hits. Some 1.6% of all compounds tested hit in one or more screens of this group.
p53ts 32C kill: cytotoxicity in p53ts cells at permissive temperature. Potency, µM (highest dose often 46.1 µM), inactives show top-dose activity change, negative = cytotoxicity, most hits filed as cytotoxic. AID 924. actives 0.93% (n = 130,000). H1299-p53A138V at 32C, ATP luminescence viability, 24 h;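 also: 0% = DMSO and -100% = full killing by reference compound; nearly all actives have a fitted effect of over 55% in size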
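H1299-p53 A138V cells (temperature-sensitive p53) exposed 24 h to up to 46 uM compound at 32C, where p53 is wild-type in conformation. Viability read as ATP luminescence and normalised to DMSO and 100 uM tamoxifen. AC50 fitted with the Hill equation.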
p53ts 39C tox: p53ts cell cytotoxicity, nonpermissive temperature; Potency, µM (doses to about 46.1 µM), for the others: top-dose activity change, negative = cell killing, hits mostly cytotoxic; actives 1.5% (n = 130,000); H1299-p53A138V viability at 39C, ATP luminescence, 24 h; AID 902; also: % is scaled to controls: 0 for no effect and ±100 for the full control effect; nearly all actives have a fitted effect of over 55% in size
Peg3 imprint: genomic imprint erasure induction; mouse ES Peg3-LacZ reporter, beta-gal luminescence, 40 h; Potency, µM (doses to about 60.7 µM), for inactives: top-dose activity change, positive = activation, most hits filed as activators; actives 0.02% (n = 110,000); AID 1948
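Each well holds 300 Peg3LacZ-Neo (maternal) female ES cells incubated 40 h at 37C, 5% CO2. LacZ is measured by BetaGlo luminescence, with AC50 and maximum efficacy derived from dose-response curves.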
Numbers without * were called inactive; ? = inconclusive; · = no result shown; [ ] = dose if it differs, or a comment. Calls follow the shape of the dose curve; as a rule, active = well fitted curve in the direction sought with a large enough effect; inconclusive = small, poorly fitted or top-dose-only effect, or another doubt; inactive = no such curve, though single readings can be large; an effect the other way counts as inactive or inconclusive. Potency is read from the fitted curve at half-maximal effect.

SMILES	p53ts 32C kill	p53ts 39C tox	Peg3 imprint
COc1ccc(CCNC(=O)C2CCN(Cc3nc(-c4ccc(OC)c(OC)c4)oc3C)CC2)cc1OC	6%	-9%	-13%[10.9 µM]
CCc1ccc(NC(=O)Cn2c(=O)n(CCc3ccccc3)c(=O)c3sc4ccccc4c32)cc1	3%	-29%	-8%[10.9 µM]
Cc1ccc2cc(/C=N/Nc3nc4ccccc4[nH]3)c(Cl)nc2c1	·	3.5µM*	·
COc1ccc2nc(C)cc(Nc3ccc(N4CCOCC4)cc3)c2c1	-6%	2%	3%
Nc1ccc(O)c(-c2nc3ccccc3s2)c1	-11%	-24%	-86%
CN=c1scc(-c2cccs2)n1/N=C/c1ccc(O)c(O)c1O	·	6.3µM*	·
CCOC(=O)Cc1c(C)nc2c(-c3ccccc3)c(C)nn2c1C	8%	9%	·
CCCn1c(-c2ccc(OC)cc2)nc2ccccc21	-24%	-12%	-15%
Cc1cccc(C(=O)Nc2sc3c(c2C(=O)Nc2ccccc2)CCC3)c1	6%	-3%	-3%[10.9 µM]
CCCc1oc2ccc(NS(=O)(=O)c3ccc(OCC)cc3)cc2c1C(=O)OCC	?	20µM*	-17%[10.9 µM]
Cc1ccc(NC(=O)CCSc2nc(-c3ccco3)cc(C(F)(F)F)n2)cc1F	-7%	-23%	9%[10.9 µM]
CC(C)c1ccc(CNc2nc(-c3ccco3)nn2S(=O)(=O)c2ccc(F)cc2)cc1	-12%	-21%	-18%[10.9 µM]
CC(C)C(=O)Nc1ccc(-c2nc3cccnc3o2)cc1	10µM*	10µM*	-37%
NCCCCCc1cnc[nH]1	·	·	-11%
O=C(Nc1ccc(CN2CCCCC2)cc1)c1ccc2c(c1)OCO2	-7%	-15%	-28%
O=C(c1ccc(Nc2nc3ccccc3n3nnnc23)cc1)N1CCN(c2ccc(F)cc2)CC1	2%	-15%	-6%[10.9 µM]
CCCCN1C(=O)C(O)(CC(=O)c2ccc(C(C)(C)C)cc2)c2ccccc21 (centres undefined)	?	13µM*	-12%[10.9 µM]
O=C(/C=C\Nc1ccccn1)c1ccc(Cl)cc1	7.9µM*	13µM*	-85%
Cc1cc(OCCn2c(C3CC(=O)N(Cc4ccc(F)cc4)C3)nc3ccccc32)ccc1Cl (centres undefined)	-1%	0%	10%[10.9 µM]
CC(=O)c1cccc(NC(=O)c2cc3ccccn3n2)c1	13µM*	13µM*	-72%
Cc1cnc(NC(=O)CSc2nnc(-c3ccccc3)o2)s1	?	10µM*	-59%
Cc1cc(OCCn2c(CCNC(=O)C3CCCCC3)nc3ccccc32)ccc1Cl	-16%	?	-8%[10.9 µM]
Cc1cc(C)cc(OCCCn2c(CCNC(=O)C3CCCCC3)nc3ccccc32)c1	-8%	?	-15%[10.9 µM]
CC(C)(C)C(=O)Nc1ccc2nc(SCC(=O)N3CCc4ccccc43)sc2c1	-17%	-24%	-14%[10.9 µM]
CCCOC(=O)Nc1nc2ccccc2o1	10µM*	?	·
SMILES	p53ts 32C kill	p53ts 39C tox	Peg3 imprint
COc1ccccc1NC(=O)N1CCN(c2nnc(C)c3c(C)n(-c4ccc(Cl)cc4)nc23)CC1	2%	-13%	-15%[10.9 µM]
CN(C)S(=O)(=O)c1ccc(Nc2ccc(O)c3c2C(=O)c2c([N+](=O)[O-])ccc(O)c2C3=O)cc1	-4%[9.22 µM]	-3%[9.22 µM]	?
CCC1CCCCN1CCCNC(=O)c1cc2c(Cl)nc3ccc(C)cc3c2s1 (centres undefined)	-14%	13µM*	-16%[10.9 µM]
CCn1cc(C(=O)NCCc2ccc(Cl)cc2)c(=O)c2cc(S(=O)(=O)N3CCc4ccccc4C3)ccc21	1%	19%	-12%[10.9 µM]
COc1ccccc1NC(=O)CSc1nnc(NC(=O)NC2CCCCC2)s1	?	7.9µM*	-6%[10.9 µM]
COc1cc(OC)c(NC(=O)Nc2ccc3c(c2)N(C)C(=O)c2ccccc2S3)cc1Cl	-2%	?	-13%[10.9 µM]
COc1ccc(-c2[nH]c(-c3ccccc3)nc2SCC(=O)Nc2ccc3c(c2)OCO3)cc1	?	?	6%[10.9 µM]
Cc1cc(C)nc(N(C#N)CC(=O)N2CCC(C(N)=O)CC2)n1	4µM*	8%	-62%
Cc1ccc(CSc2ncc(Cl)c(C(=O)Nc3nc4ccc(C)cc4s3)n2)cc1	-2%	-14%	-11%[10.9 µM]
c1ccc2sc(-c3ccc4c(c3)OCO4)nc2c1	16µM*	7.9µM*	-94%
Cc1ccc(NS(=O)(=O)c2ccc3[nH]c4c(c3c2)CCCCCC4)cc1	-3%	?	-7%[10.9 µM]
COc1ccc(-c2nc3ccccc3s2)cc1NC(=O)COc1cccc(C)c1	-22%	10µM*	-9%[10.9 µM]
CCCNC(=O)c1ccc2c(c1)nc1n2CCCCC1	13µM*	6.3µM*	-48%[10.9 µM]
CCOc1ccc(-c2nc(SCC(=O)NCCOC)c(-c3ccc(OC)c(OC)c3)[nH]2)cc1	-3%	-6%	8%[10.9 µM]
COCCCNC(=O)c1ccc2c(c1)nc1n2CCCCC1	?	10µM*	-5%[10.9 µM]
COc1ccc(CCNC(=O)Cn2c(=O)c3cccn3c3ccc(F)cc32)cc1OC	5%	12%	-12%[10.9 µM]
CCc1ccc(C2CC(=O)c3c([nH]c(C(=O)OC4CCCC4)c3C)C2)cc1 (centres undefined)	7%	1%	21%[10.9 µM]
CCC(C)NC(=O)Cn1c(=O)n(CC2CCC(C(=O)NC)CC2)c(=O)c2sccc21 (centres undefined)	-3%	-17%	-11%[10.9 µM]
COc1ccc(OC)c(-c2cc(C(=O)NCCc3ccccc3)c3c(-c4ccc(C)cc4)[nH]nc3n2)c1	0%	-18%	-7%[10.9 µM]

Screening results: PubChem, National Center for Advancing Translational Sciences (NCATS)
